Measured values published in PubChem BioAssay (EPA / NIEHS).
“And” between values parts separate entries of the source, which are not always exact repeats. Equal values may be shown once. Results filed as inconclusive are left out. The source holds several records for some structures; these can differ, active in one and inactive in another. The source made the active and inactive calls. How the source made its calls, unless noted: active means hit-call score of the fitted dose curve at least 0.9, where 1 is the maximum; inactive means score below 0.9.

Assays:
[1] = molecular target: human Peroxisome Proliferator-activated Receptor delta (PPARd), PPARD (gene 5467) (UniProt Q03181); test: ATG_PPARd_TRANS: Attagene TRANS-FACTORIAL HepG2 Assay for human Peroxisome Proliferator-activated Receptor delta (PPARd) (AID 2283002; active means hit-call score of the fitted dose curve at least 0.9, where 1 is the maximum)
Summary of the method: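 Multiplexed trans-activation format: HepG2 liver cells expressing exogenous NR-Gal4 chimeras and GAL4-UAS reporters were exposed for 24 h. Reporter mRNA was detected by RT-PCR with capillary electrophoresis fluorescence; activity fitted as gain of signal relative to DMSO.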

[2] = read-out: Intercellular Adhesion Molecule 1 (ICAM1), ICAM1 (gene 3383); test: BSK_3C_ICAM1: BioMAP Diversity Plus: 3C Assay for Intercellular Adhesion Molecule 1 (ICAM1) Biomarker Activity (AID 2283003); conditions: primary human endothelial cells (HUVEC); actives raise or lower the signal
Summary of the method: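 Primary human umbilical vein endothelial cells in the BioMAP 3C system were exposed to chemicals for 24 h, then ICAM-1 was quantified by ELISA. Activity was fitted bidirectionally against the DMSO negative control baseline.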

[3] = BSK_3C_Proliferation: Cell Proliferation Assessment in the BioMAP Diversity Plus: 3C Assay (AID 2283006); conditions: primary human endothelial cells (HUVEC);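 on AC50: potency may reflect either rise or fall in cell number versus DMSO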
Summary of the method: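 Human umbilical vein endothelial cells were grown sub-confluent and exposed to chemical for 48 h, then fixed with 10% TCA and stained with 0.1% sulforhodamine B; absorbance at 560 nm gave relative cell number, fitted bidirectionally against DMSO baseline.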

[4] = molecular target: Peroxisome proliferator-activated receptor gamma (Homo sapiens) (UniProt P37231); test: ATG_PPARg_TRANS: Attagene TRANS-FACTORIAL HepG2 Assay for human Peroxisome Proliferator-activated Receptor-gamma (PPARg) (AID 2283007; active means hit-call score of the fitted dose curve at least 0.9, where 1 is the maximum)
Sequence of Peroxisome proliferator-activated receptor gamma (Homo sapiens) (P37231 whole entry, looked up, the tested form may be a part): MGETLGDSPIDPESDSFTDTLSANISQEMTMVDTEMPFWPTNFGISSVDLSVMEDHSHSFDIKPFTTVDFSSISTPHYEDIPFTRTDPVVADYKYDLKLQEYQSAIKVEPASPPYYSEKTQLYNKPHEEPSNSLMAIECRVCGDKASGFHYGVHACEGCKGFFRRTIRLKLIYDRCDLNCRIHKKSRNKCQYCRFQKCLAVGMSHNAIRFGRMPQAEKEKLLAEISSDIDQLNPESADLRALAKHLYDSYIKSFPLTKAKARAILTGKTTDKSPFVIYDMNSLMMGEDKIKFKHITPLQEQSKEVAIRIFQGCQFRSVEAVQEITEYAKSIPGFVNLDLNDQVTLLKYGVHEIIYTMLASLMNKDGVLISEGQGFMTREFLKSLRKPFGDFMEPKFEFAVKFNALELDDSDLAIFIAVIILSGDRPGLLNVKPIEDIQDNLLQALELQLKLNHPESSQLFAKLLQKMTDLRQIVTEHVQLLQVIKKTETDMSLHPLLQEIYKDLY
Summary of the method: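 Liver-derived HepG2 cells expressing an exogenous NR-Gal4 chimera alongside GAL4-UAS reporter genes; 24 h exposure. Fluorescence of reporter RT-PCR products, separated by capillary electrophoresis, gives mRNA induction relative to DMSO.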

[5] = molecular target: Nuclear receptor subfamily 1 group I member 2 (Homo sapiens) (UniProt O75469); test: ATG_PXR_TRANS: Attagene TRANS-FACTORIAL HepG2 Assay for human Pregnane X Receptor (PXR) (AID 2283008; active means hit-call score of the fitted dose curve at least 0.9, where 1 is the maximum)
Sequence of Nuclear receptor subfamily 1 group I member 2 (Homo sapiens) (O75469 whole entry, looked up, the tested form may be a part): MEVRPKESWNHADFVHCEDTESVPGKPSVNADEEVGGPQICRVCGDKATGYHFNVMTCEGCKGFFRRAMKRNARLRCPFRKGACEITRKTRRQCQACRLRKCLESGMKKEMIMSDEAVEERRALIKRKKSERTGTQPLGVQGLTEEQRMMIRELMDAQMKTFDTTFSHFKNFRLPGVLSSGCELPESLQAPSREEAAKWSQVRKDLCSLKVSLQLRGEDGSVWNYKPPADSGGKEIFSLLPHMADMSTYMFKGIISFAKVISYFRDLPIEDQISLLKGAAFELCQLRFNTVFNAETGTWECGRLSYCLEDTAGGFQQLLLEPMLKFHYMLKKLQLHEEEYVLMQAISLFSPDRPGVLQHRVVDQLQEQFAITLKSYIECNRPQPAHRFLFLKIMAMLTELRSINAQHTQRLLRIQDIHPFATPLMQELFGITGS
Summary of the method: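 HepG2 cells transiently transfected with GAL4-UAS reporter units and PXR-Gal4 chimera, exposed 24 h. Reporter mRNA quantified by RT-PCR, fluorescent labelling, HpaI digestion and capillary electrophoresis; gain of signal vs DMSO.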

[6] = molecular target: human RAR-related Orphan Receptor beta (RORb), RORB (gene 6096) (UniProt Q92753); test: ATG_RORb_TRANS: Attagene TRANS-FACTORIAL HepG2 Assay for human RAR-related Orphan Receptor beta (RORb) (AID 2283010; active means hit-call score of the fitted dose curve at least 0.9, where 1 is the maximum)
Sequence of human RAR-related Orphan Receptor beta (RORb), RORB (gene 6096) (Q92753 whole entry, looked up, the tested form may be a part): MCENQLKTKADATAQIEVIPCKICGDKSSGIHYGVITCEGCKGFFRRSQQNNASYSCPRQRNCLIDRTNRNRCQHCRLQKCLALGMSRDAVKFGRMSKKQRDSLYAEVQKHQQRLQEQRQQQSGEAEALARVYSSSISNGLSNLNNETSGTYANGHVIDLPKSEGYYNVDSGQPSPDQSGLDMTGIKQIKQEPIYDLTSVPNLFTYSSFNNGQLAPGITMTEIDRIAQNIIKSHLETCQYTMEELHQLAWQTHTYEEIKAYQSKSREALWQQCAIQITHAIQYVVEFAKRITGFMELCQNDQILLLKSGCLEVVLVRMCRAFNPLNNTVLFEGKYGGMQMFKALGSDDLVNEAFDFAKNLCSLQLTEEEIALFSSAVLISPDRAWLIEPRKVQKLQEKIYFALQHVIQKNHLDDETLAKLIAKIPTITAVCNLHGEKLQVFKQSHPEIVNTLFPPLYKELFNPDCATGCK
Summary of the method: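 HepG2 cells were transiently transfected with multiplexed GAL4-UAS reporter units expressing chimeric nuclear receptor–GAL4 proteins, then dosed for 24 h. Reporter mRNA was quantified by RT-PCR with fluorescent labelling and capillary electrophoresis; gain of signal was fitted relative to DMSO.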

[7] = molecular target: human RAR-related Orphan Receptor gamma (RORg), RORC (gene 6097) (UniProt P51449); test: ATG_RORg_TRANS: Attagene TRANS-FACTORIAL HepG2 Assay for human RAR-related Orphan Receptor gamma (RORg) (AID 2283011; active means hit-call score of the fitted dose curve at least 0.9, where 1 is the maximum)
Sequence of human RAR-related Orphan Receptor gamma (RORg), RORC (gene 6097) (P51449 whole entry, looked up, the tested form may be a part): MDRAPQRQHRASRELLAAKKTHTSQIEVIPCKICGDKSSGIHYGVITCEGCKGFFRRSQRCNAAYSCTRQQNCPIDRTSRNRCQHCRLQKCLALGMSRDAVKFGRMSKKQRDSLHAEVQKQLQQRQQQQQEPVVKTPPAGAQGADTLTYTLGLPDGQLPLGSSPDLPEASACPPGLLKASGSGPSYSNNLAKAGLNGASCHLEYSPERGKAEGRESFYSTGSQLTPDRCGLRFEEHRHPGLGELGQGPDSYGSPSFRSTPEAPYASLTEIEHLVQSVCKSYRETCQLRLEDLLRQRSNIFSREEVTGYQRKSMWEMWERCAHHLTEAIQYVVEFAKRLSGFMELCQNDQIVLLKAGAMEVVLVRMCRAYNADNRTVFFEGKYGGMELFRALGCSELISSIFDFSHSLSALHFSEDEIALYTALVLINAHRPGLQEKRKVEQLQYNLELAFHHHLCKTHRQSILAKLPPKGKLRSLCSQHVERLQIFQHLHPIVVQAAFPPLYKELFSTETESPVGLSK
Summary of the method: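 Readout: reporter transcript induction (RT-PCR, fluorescent primer extension, capillary electrophoresis) after 24 h compound exposure of transiently transfected HepG2 cells carrying a RORg-Gal4 chimera and GAL4-UAS reporters; DMSO served as baseline, with increasing signal fitted.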

[8] = molecular target: Retinoic acid receptor RXR-alpha (Homo sapiens) (UniProt P19793); test: ATG_RXRa_TRANS: Attagene TRANS-FACTORIAL HepG2 Assay for human Retinoid X Receptor alpha (RXRa) (AID 2283012; active means hit-call score of the fitted dose curve at least 0.9, where 1 is the maximum)
Sequence of Retinoic acid receptor RXR-alpha (Homo sapiens) (P19793 whole entry, looked up, the tested form may be a part): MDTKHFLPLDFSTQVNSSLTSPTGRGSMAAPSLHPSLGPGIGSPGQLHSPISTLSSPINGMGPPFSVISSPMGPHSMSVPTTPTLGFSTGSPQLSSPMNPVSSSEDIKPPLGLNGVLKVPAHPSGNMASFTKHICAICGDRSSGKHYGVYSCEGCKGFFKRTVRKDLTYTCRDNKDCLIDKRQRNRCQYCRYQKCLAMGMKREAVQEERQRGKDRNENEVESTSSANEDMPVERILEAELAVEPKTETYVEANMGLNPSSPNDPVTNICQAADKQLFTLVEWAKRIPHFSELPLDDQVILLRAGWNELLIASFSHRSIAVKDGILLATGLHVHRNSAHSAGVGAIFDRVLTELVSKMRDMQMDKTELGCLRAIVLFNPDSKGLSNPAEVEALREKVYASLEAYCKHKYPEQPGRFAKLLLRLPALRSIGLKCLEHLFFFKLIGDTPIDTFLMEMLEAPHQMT
Summary of the method: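 HepG2 cells transiently transfected with multiplexed GAL4-UAS reporter units and chimeric NR-GAL4 fusions, dosed 24 h. Reporter mRNA measured by RT-PCR, FAM labelling, HpaI digestion and capillary electrophoresis; gain-of-signal fitted relative to DMSO baseline.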

[9] = molecular target: human Retinoid X Receptor beta (RXRb), RXRB (gene 6257) (UniProt P28702); test: ATG_RXRb_TRANS: Attagene TRANS-FACTORIAL HepG2 Assay for human Retinoid X Receptor beta (RXRb) (AID 2283013; active means hit-call score of the fitted dose curve at least 0.9, where 1 is the maximum)
Sequence of human Retinoid X Receptor beta (RXRb), RXRB (gene 6257) (P28702 whole entry, looked up, the tested form may be a part): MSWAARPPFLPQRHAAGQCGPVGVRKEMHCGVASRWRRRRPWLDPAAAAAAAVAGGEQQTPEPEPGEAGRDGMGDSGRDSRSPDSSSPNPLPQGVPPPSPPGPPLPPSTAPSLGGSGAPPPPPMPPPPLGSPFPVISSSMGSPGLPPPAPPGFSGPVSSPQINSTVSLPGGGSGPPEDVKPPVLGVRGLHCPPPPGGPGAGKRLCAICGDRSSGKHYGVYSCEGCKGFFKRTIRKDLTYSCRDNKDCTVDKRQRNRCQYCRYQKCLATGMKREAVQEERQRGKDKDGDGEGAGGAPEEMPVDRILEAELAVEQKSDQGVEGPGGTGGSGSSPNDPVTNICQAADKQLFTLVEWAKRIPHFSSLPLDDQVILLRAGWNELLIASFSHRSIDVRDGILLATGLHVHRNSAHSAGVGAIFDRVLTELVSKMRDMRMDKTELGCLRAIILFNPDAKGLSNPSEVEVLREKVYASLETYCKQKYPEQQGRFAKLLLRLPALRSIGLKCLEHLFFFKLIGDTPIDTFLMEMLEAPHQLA
Summary of the method: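 HepG2 cells transiently transfected with multiplexed reporter units driven by GAL4-UAS and exogenous chimeric NR-Gal4 proteins; treated 24 h. Reporter mRNA measured by RT-PCR, 6-FAM labelling and capillary electrophoresis; gain-of-signal fitted versus DMSO baseline.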

[10] = read-out: E-selectin (Homo sapiens) (UniProt P16581); test: BSK_3C_Eselectin: BioMAP Diversity Plus: 3C Assay for Eselectin Biomarker Activity (AID 2283015); conditions: primary human endothelial cells (HUVEC); actives raise or lower the signal;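 further: cell surface E-selectin protein quantified by ELISA 24 h after dosing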
Summary of the method: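 Primary human umbilical vein endothelial cells (3C system) were dosed with chemical and cell-surface E-selectin measured by ELISA 24 h later. Bidirectional curve fitting used DMSO as negative control and baseline.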

[11] = read-out: Interleukin-1 alpha (IL1a), IL1A (gene 3552); test: BSK_BE3C_IL1a: BioMAP Diversity Plus: BE3C Assay for Interleukin-1 alpha (IL1a) Biomarker Activity (AID 2283016); conditions: primary human bronchial epithelial cells; actives raise or lower the signal
Summary of the method: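 Human primary bronchial epithelial cells (BE3C system) were dosed with compound and IL-1a measured by ELISA 24 h later. Activity was fitted bidirectionally against DMSO baseline; cytotoxicity was tracked in parallel cultures by SRB total-protein staining.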

[12] = read-out: Monocyte Chemoattractant Protein-1 (MCP1), CCL2 (gene 6347); test: BSK_3C_MCP1: BioMAP Diversity Plus: 3C Assay for Monocyte Chemoattractant Protein-1 (MCP1) Biomarker Activity (AID 2283017); conditions: primary human endothelial cells (HUVEC); actives raise or lower the signal
Summary of the method: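 Primary human umbilical vein endothelial cells (3C system) were exposed to test chemical for 24 h, after which MCP-1 was quantified by ELISA. Activity was fitted bidirectionally against DMSO as negative control and baseline.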

[13] = read-out: Monocyte Chemoattractant Protein-1 (MCP1), CCL2 (gene 6347); test: BSK_4H_MCP1: BioMAP Diversity Plus: 4H Assay for Monocyte Chemoattractant Protein-1 (MCP1) Biomarker Activity (AID 2283018); conditions: primary human endothelial cells (HUVEC); actives raise or lower the signal
Summary of the method: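 Human umbilical vein endothelial cells (4H system) dosed with chemical; MCP-1 measured by ELISA 24 h after dosing. Bidirectional curve fitting against DMSO negative control as baseline; parallel SRB total-protein staining tracks overt cytotoxicity.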

[14] = read-out: Human Leukocyte Antigen - DR isotype (HLADR), HLA-DRA (gene 3122); test: BSK_3C_HLADR: BioMAP Diversity Plus: 3C Assay for Human Leukocyte Antigen - DR isotype (HLADR) Biomarker Activity (AID 2283019); conditions: primary human endothelial cells (HUVEC); actives raise or lower the signal;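 further: ELISA of cell-surface HLA-DR on HUVEC 24 h after dosing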
Summary of the method: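 Primary human umbilical vein endothelial cells (3C system) were dosed with compound and cell-surface HLA-DR was quantified by ELISA at 24 h. Activity was fitted bidirectionally against DMSO as negative control and baseline.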

[15] = read-out: Interleukin-8 (IL8), CXCL8 (gene 3576); test: BSK_3C_IL8: BioMAP Diversity Plus: 3C Assay for Interleukin-8 (IL8) Biomarker Activity (AID 2283020); conditions: primary human endothelial cells (HUVEC); actives raise or lower the signal
Summary of the method: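 Primary human umbilical vein endothelial cells (3C system) were exposed to test chemical for 24 h, then IL-8 was quantified by ELISA. Responses were fitted bidirectionally against DMSO vehicle as baseline.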

[16] = read-out: Monokine induced gamma interferon (MIG), CXCL9 (gene 4283); test: BSK_3C_MIG: BioMAP Diversity Plus: 3C Assay for Monokine induced gamma interferon (MIG) Biomarker Activity (AID 2283021); conditions: primary human endothelial cells (HUVEC); actives raise or lower the signal
Summary of the method: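 Primary human umbilical vein endothelial cells in the 3C system were exposed to chemical for 24 h, after which MIG was quantified by ELISA. Activity was fitted bidirectionally against DMSO as negative control and baseline.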

[17] = molecular target: human Vitamin D Receptor (VDR), VDR (gene 7421) (UniProt P11473); test: ATG_VDR_TRANS: Attagene TRANS-FACTORIAL HepG2 Assay for human Vitamin D Receptor (VDR) (AID 2283022; active means hit-call score of the fitted dose curve at least 0.9, where 1 is the maximum)
Sequence of human Vitamin D Receptor (VDR), VDR (gene 7421) (P11473 whole entry, looked up, the tested form may be a part): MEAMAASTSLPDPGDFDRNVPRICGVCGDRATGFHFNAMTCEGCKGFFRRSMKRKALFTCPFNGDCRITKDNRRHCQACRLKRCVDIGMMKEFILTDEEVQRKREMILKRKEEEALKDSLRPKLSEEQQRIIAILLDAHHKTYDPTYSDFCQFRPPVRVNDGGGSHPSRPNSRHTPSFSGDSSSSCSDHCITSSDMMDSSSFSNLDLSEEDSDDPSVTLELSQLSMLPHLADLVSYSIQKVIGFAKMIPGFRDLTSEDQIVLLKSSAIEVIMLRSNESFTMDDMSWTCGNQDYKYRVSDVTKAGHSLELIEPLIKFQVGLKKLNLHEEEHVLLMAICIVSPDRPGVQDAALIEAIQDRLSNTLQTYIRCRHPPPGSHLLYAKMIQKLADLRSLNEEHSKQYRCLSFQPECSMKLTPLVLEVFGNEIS
Summary of the method: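 HepG2 cells were transiently transfected with multiple GAL4-UAS reporter units, so signal reflects exogenous chimeric receptor-Gal4 activity. After 24 h compound exposure, reporter mRNA was measured by RT-PCR, fluorescent labelling and capillary electrophoresis, fitted for gain of signal versus DMSO.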

[18] = BSK_3C_SRB: Viability Assessment in the BioMAP Diversity Plus: 3C Assay (AID 2283023); conditions: primary human endothelial cells (HUVEC);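 further: fitted both ways against DMSO so a hit may be signal rise or drop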
Summary of the method: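 Primary human umbilical vein endothelial cells in the 3C system were read 24 h after compound dosing. Total protein was stained with 0.1% sulforhodamine B after 10% TCA fixation and read at 560 nm, with bidirectional fitting against DMSO as baseline.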

[19] = molecular target: human Retinoic Acid Receptor gamma (RARg), RARG (gene 5916) (UniProt P13631); test: ATG_RARg_TRANS: Attagene TRANS-FACTORIAL HepG2 Assay for human Retinoic Acid Receptor gamma (RARg) (AID 2283009; active means hit-call score of the fitted dose curve at least 0.9, where 1 is the maximum)
Sequence of human Retinoic Acid Receptor gamma (RARg), RARG (gene 5916) (P13631 whole entry, looked up, the tested form may be a part): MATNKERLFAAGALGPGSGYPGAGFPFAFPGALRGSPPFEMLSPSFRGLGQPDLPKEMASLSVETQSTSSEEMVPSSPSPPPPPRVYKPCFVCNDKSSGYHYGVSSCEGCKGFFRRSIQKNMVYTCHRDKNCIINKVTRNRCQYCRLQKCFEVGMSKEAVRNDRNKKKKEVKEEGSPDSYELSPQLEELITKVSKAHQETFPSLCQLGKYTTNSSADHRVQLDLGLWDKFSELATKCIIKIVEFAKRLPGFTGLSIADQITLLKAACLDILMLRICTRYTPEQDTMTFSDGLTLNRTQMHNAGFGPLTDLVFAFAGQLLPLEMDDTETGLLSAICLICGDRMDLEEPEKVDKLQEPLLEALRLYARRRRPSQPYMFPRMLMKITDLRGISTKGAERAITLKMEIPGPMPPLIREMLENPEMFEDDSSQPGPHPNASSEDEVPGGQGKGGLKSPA
Summary of the method: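 HepG2 cells transiently transfected with multiplexed reporter units expressing chimeric RARg-GAL4 and GAL4-UAS-driven reporters; 24 h compound exposure. Reporter mRNA quantified by RT-PCR with fluorescent labelling and capillary electrophoresis; gain-of-signal fitted relative to DMSO baseline.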

[20] = molecular target: human Thyroid Receptor alpha (THRa1), THRA (gene 7067) (UniProt P10827); test: ATG_THRa1_TRANS: Attagene TRANS-FACTORIAL HepG2 Assay for human Thyroid Receptor alpha (THRa1) (AID 2283014; active means hit-call score of the fitted dose curve at least 0.9, where 1 is the maximum)
Sequence of human Thyroid Receptor alpha (THRa1), THRA (gene 7067) (P10827 whole entry, looked up, the tested form may be a part): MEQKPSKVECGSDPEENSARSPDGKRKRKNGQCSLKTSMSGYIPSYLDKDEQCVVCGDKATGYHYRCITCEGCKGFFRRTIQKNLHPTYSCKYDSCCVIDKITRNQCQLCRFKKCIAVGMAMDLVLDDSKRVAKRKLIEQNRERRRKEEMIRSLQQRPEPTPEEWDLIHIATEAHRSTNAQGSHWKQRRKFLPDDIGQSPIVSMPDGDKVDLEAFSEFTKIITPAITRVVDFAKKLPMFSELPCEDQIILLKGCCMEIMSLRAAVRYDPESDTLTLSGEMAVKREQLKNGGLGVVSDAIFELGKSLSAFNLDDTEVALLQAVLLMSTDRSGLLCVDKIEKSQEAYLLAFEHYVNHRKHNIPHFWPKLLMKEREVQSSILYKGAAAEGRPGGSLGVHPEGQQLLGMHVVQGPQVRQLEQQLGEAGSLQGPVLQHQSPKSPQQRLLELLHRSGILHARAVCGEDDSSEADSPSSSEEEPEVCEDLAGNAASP
Summary of the method: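 HepG2 cells transiently transfected with multiplexed GAL4-UAS reporter units for exogenous chimeric THRa1-Gal4; reporter mRNA measured 24 h after dosing by RT-PCR, 6-FAM labelling, HpaI digestion and capillary electrophoresis. Gain-of-signal fitted versus DMSO baseline.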

Measured: AC50

Sequence of E-selectin (Homo sapiens) (P16581 whole entry, looked up): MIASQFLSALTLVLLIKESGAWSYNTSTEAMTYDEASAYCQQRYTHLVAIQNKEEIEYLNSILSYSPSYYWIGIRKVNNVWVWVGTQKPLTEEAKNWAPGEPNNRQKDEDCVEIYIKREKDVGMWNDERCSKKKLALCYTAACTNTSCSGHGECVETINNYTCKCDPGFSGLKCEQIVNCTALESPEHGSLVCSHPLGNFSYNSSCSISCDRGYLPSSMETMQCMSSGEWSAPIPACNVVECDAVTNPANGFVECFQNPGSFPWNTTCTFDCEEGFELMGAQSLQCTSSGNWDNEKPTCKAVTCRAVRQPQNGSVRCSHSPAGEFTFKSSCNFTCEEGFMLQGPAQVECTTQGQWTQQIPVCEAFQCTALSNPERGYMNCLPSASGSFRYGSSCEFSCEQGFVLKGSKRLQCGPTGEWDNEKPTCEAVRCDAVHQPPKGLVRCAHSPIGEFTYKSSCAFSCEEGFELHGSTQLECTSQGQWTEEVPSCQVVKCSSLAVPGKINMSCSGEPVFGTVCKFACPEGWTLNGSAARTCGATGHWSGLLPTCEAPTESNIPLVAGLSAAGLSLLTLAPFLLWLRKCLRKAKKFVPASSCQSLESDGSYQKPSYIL

Nc1cc2c3c(c1)C(c1ccccc1)=N[C@@H](NC(=O)c1cccnc1)C(=O)N3CC2
active: [4] 48.4 µM | [5] 11.2 µM
not listed: [19] | [20]
inactive: all other assays above

Cc1cccc(N)c1
not listed: [5] | [8] | [9]
inactive: all other assays above

OCC(F)(F)OC(F)(F)C(F)(F)OC(F)(F)C(F)(F)OC(F)(F)CO
active: [3] 5.95 µM and 35.3 µM | [9] 17.4 µM | [13] 16.2 µM | [18] 30 µM
inactive: [1] | [2] | [4] | [19] | [8] | [20] | [10] | [11] | [12] | [13] | [14] | [15] | [16] | [17] | [18]

O=C(O)C(F)(F)OC(F)(F)C(F)(F)OC(F)(F)F
active: [4] 122 µM and 84.6 µM
not listed: [6] | [19]
inactive: all other assays above

CCNc1nc(Cl)nc(NC(C)(C)C)n1
active: [9] 49.1 µM
not listed: [5] | [6]
inactive: all other assays above

CCOP(=S)(S)OCC
active: [3] 20.9 µM
not listed: [7] | [8] | [9] | [17] | [19] | [20]
inactive: all other assays above

O=P1(N(CCCl)CCCl)NCCCO1 (centres undefined)
not listed: [6] | [8] | [9] | [19] | [20]
inactive: all other assays above
